GPR151 activ: activators of human GPR151; PathHunter beta-arrestin GPR151 cells, luminescence; activation, % at 11.2 µM; hit rate 1% among 650,000; in the data active means activation above about 4.9%;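 further: 0% = median of compound wells and 100% = cells with positive control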
TEAD-YAP inh: TEAD-YAP interaction inhibition. inhibition, % at 9.12 µM. hit rate 1.4% among 640,000. HEK-TIYL cells, TEAD-Gal4/YAP UAS-luciferase luminescence. AID 1259422; in the data active means inhibition above about 32%;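 further: 0% = median of test compound wells and 100% = reference inhibitor wells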
FBW7 act: activators of human E3 ligase FBW7; AlphaScreen FBW7–phospho-cyclin E peptide binding, activator screen; Q969H0; hit rate 0.13% among 650,000; normalized activity (activation), % at 26.1 µM; in the data active means normalized activity above about 1.9%;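 further: purified mutant Fbw7 with reduced substrate affinity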
Target sequence (Q969H0 whole entry, looked up): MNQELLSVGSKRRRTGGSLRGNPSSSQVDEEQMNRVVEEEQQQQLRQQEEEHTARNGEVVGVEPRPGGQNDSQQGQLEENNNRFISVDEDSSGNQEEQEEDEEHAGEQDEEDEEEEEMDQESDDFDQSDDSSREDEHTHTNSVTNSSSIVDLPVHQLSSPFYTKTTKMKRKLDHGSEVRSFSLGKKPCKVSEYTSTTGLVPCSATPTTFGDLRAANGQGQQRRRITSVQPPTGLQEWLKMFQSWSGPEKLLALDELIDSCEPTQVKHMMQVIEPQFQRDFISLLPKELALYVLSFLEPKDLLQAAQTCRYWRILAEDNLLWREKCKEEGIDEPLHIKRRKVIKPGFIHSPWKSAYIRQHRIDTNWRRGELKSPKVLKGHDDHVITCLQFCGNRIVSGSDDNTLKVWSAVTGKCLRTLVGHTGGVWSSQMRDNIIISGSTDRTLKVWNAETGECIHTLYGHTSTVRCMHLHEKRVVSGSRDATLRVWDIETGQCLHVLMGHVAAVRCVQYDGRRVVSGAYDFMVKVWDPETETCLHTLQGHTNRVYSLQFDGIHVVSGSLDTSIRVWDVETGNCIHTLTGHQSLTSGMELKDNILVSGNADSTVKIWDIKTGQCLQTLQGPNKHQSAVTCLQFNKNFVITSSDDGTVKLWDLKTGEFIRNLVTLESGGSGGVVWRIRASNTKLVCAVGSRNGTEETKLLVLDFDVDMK
MITF primary: inhibitors of human MITF | hit rate 0.91% among 650,000 | inhibition, % at 2.6 µM | AlphaScreen MITF homodimerization, bead proximity signal; in the data active means inhibition above about 50%;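 further: 0% = vehicle wells with protein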
* = called active by the depositor. Hits are enriched below; roughly 3.4% of the tested compounds scored in any of these assays.

SMILES	GPR151 activ	TEAD-YAP inh	FBW7 act	MITF primary
O=C(NC(=S)NC(=O)c1ccccc1F)c1ccccc1F	1.8	9.6	-0.1	7.6
Cc1ccnc(NC(c2ccc(Cl)cc2)c2ccc3cccnc3c2O)c1 (configuration not stated)	0.6	83.9*	-1.0	13.3
Cc1noc(C)c1C(=O)N1CCC2(CC1)NC(=O)c1cccnc1N2C	2.3	-1.1	-0.1	0.3
COc1ccccc1/C=N/NC(=S)Nc1ccccc1OC	1.4	46.1*	-0.1	-4.5
CC(=O)N1CCc2c(sc(NC(=O)/C=C/c3ccccc3Cl)c2C#N)C1	0.9	49.5*	0.0	-3.1
COc1ccc(C(=O)n2nc(N)c3cc4cc(OC)ccc4nc32)cc1	-0.8	44.2*	0.1	-2.1
C=CCc1ccccc1OCC(O)Cn1c(CO)nc2ccccc21 (configuration not stated)	0.0	10.8	-0.1	11.3
O=C(NC1CC1)c1ccc(-c2nc(NCCN3CCOCC3)c3ncn(-c4ccccc4)c3n2)cc1	-0.5	67.2*	0.0	-2.2
CCOc1ccc(C(=O)N2CCCc3ccccc32)cc1OCC	1.3	-11.6	0.2	0.2
CCOc1cc(CN2CCN(Cc3ccc(F)cc3)CC2)ccc1OC	4.3	-4.7	-0.1	33.8
Cc1sc(NC(=O)c2ccc3c(c2)OCO3)c(C(N)=O)c1-c1ccccc1	0.0	89.5*	0.2	-2.4
CCOC(=O)C1=C(N)n2c(s/c(=C\c3ccc(O)cc3)c2=O)=C(C#N)C1c1ccc(O)cc1 (configuration not stated)	1.5	4.5	0.1	7.4
COc1ccc(OS(=O)(=O)c2cc(C)ccc2OC)cc1	-1.4	47.6*	-0.1	-6.3
O=C(O)CN(CCOCCOCCN(CC(=O)O)CC(=O)O)CC(=O)O	1.6	-2.5	-0.2	-0.6
CC(C)(C)c1ccc(C(=O)N2CCCCCC2=O)cc1	-0.7	55.2*	-0.1	-6.8
CCc1cccc(C)c1NC(=O)CCC(=O)O	-1.3	-3.2	0.0	-1.8
COc1cc(-c2noc(C3CC(=O)N(c4ccc(C)cc4C)C3)n2)cc(OC)c1OC (configuration not stated)	-1.1	44.5*	-0.2	-1.1
CCOC(=O)C1(CCSC)NC(c2cccs2)C2C(=O)N(CC)C(=O)C21 (configuration not stated)	-2.0	32.2*	-0.3	0.3
Cc1ccc(-c2nc3cc(NC(=O)c4cc(Cl)ccc4Cl)ccc3o2)cc1Br	0.1	-12.7	-0.1	-4.1
CCOC(=O)c1cccc(NC(=O)COc2ccc(Cl)cc2Cl)c1	3.9	81.3*	0.1	7.4
O=c1cc(-c2ccccc2)oc2cc(O)c(O)cc12	0.0	70.1*	-0.4	1.7
COc1ccc(CN2CCN(C3CCCC3)CC2)cc1OC	-0.6	8.6	0.1	47.3
O=C1c2ccccc2C(=O)c2c1nc1ccccn21	-1.8	3.3	-0.2	-11.2
CCc1ccc(-c2cn3ccccc3n2)cc1	-6.2	69.5*	0.1	2.3
COc1ccc(Cl)cc1-c1csc(/C(C#N)=C/c2ccccc2)n1	-0.5	6.5	0.0	5.7
SMILES	GPR151 activ	TEAD-YAP inh	FBW7 act	MITF primary
CN1CCN(CC(=O)Nc2ccc(C(=O)N3CCCC3)cc2)CC1	-0.6	5.3	0.7	34.0
COc1cc(C(=O)Nc2ccc(-c3nc4ccccc4[nH]3)cc2)cc(OC)c1OC	-0.2	32.0*	-0.1	7.9
CC(C)c1ccc(CC(=O)Nc2nnc(Cc3cccs3)o2)cc1	0.9	-7.4	-0.3	9.1
CCOC(=O)C1=C(N)n2c(s/c(=C/c3cccs3)c2=O)=C(C(=O)OCC)C1c1cccs1 (configuration not stated)	-0.2	40.7*	0.0	0.6
O=C(c1nc2ccccn2c1CNCc1cnn(Cc2ccccc2)c1)N1CCCC1	0.1	-5.4	0.1	-6.6
COc1cc(CN2CCN(S(=O)(=O)c3ccccc3)CC2)cc(OC)c1OC	-0.2	-5.2	-0.1	41.8
CC1=C(C(=O)Nc2ccccc2F)C(c2ccsc2)C2=C(CC(C)(C)CC2=O)N1 (configuration not stated)	0.0	54.7*	0.1	-2.7
O=C(CSc1ccccc1)N1CCOc2ccc(-c3ccncc3)cc21	-1.1	33.6*	0.0	10.6
Nc1ccc2nc3c(c(Cl)c2c1)CCCC3	0.8	33.1*	0.0	8.9
CCNc1nc(C#N)nc(N2CCCCC2)n1	2.4	41.3*	0.0	2.6
CC(=O)c1ccc(N=C2CSC(=O)N2)cc1	2.1	3.2	-0.1	8.7
O=C(Cn1ncc2c(=O)oc3ccccc3c21)N1CCN(c2ccccc2)CC1	1.1	1.5	0.0	7.5
Fc1cccc(CN2CCCNCC2)c1	-0.2	-3.1	0.0	-8.9
O=C1NC(=S)N(Cc2ccco2)C(=O)/C1=C\N1CCOCC1	-0.9	-5.9	-0.2	74.8*
Cc1nc(C)n(-c2ccc(Nc3ncc(F)c(-c4cc(C#N)cc(N5CCOCC5)c4)n3)cc2)n1	-0.6	4.2	-0.1	-3.3
Cc1ccc(C(=O)/C=C/Nc2ccc(F)cc2F)o1	-0.8	61.2*	-0.2	-12.7
CC(C)C(=O)NNC(=O)CSc1nc2c(c(=O)n(C)c(=O)n2C)n1C	-0.2	-0.9	0.0	-3.8
O=C1C(Cl)=C(NCc2ccccn2)C(=O)c2ccccc21	-2.9	-16.2	-0.1	11.9
CCN(CC)S(=O)(=O)c1cccc(C(=O)Nc2ccc(C#N)cc2)c1	4.8	46.8*	-0.2	0.3
Cc1c(C)n2c(SCc3ccc(Cl)c(Cl)c3)nnc2[nH]c1=O	-0.8	-1.9	0.3	-8.1
CCc1ccc2sc(N3CCC(C(=O)NC4CCCC4)CC3)nc2c1	3.1	65.0*	-0.2	-4.4
COc1ccc(C2=NN(C(=O)c3ccco3)C(O)(C(F)(F)F)C2)cc1 (configuration not stated)	0.4	41.3*	0.1	1.5
O=C(Nc1ccc(Oc2ccccc2)cc1)c1ccc2c(=O)n(-c3cc(C(F)(F)F)ccc3Cl)c(=S)[nH]c2c1	0.0	35.7*	0.0	-6.7
Cc1cc(/C=C2/C(=N)N3N=C(C4CCCCC4)SC3=NC2=O)c(C)n1-c1ccc(F)cc1	-0.4	6.8	0.1	1.5
COC(=O)C1Sc2[nH]c(=O)sc2C(c2cccc([N+](=O)[O-])c2)C1C(=O)OC (configuration not stated)	0.3	-8.6	0.4	16.2
SMILES	GPR151 activ	TEAD-YAP inh	FBW7 act	MITF primary
CCOC(=O)c1c(NC(=O)COc2ccc(Cl)cc2Cl)sc2c1CCC2	0.0	1.0	0.1	-1.8
COc1ccc(-n2nc3c(c2NC(=O)c2cc([N+](=O)[O-])ccc2Cl)CS(=O)(=O)C3)cc1	-0.9	72.6*	0.0	9.3
COc1ccc(CCc2nnc(CCC(=O)N(C)CCCN3CCOCC3)o2)cc1	-2.3	-1.7	0.2	18.8
COc1cccc(N=c2c([N+](=O)[O-])nn(-c3ccc(Cl)cc3)n2O)c1	-0.4	9.5	-0.4	1.5
Cc1ccc2nc(Nc3nc(C)c(C)c(=O)[nH]3)nc(C)c2c1	0.1	-31.9	-0.1	3.8
Cn1c(=O)cc(N2CCCCC2)n(Cc2cccc(C(F)(F)F)c2)c1=O	1.0	-9.0	0.0	2.3
CCOC(=O)COc1ccc2c(C)c(-c3ccc(OC)c(OC)c3)c(=O)oc2c1	0.8	6.0	2.0*	-15.3
O=C(CCCC(=O)OCC(Cl)=C(Cl)Cl)NC1CCCCC1	1.1	1.4	0.7	17.4
Cc1cnc(CNc2cc(-c3ccccc3F)nc(-c3cccnc3)n2)nc1	0.4	43.3*	-0.4	14.9
OCCCNc1ccc2ncc(-c3ccc(OC(F)(F)F)cc3)n2n1	-0.7	-0.3	0.1	13.9

Screens (PubChem BioAssay)
